Consider 29 compounds from PubChem BioAssay (NCATS).

Structures are written as SMILES. Values without a mark were called inactive. For part of these data: Entries with a potency or affinity are not part of this list. Calls of active or inactive are those of the source. No rule for the calls is given here. Bridge positions count the residues as written; N and C are the ends. Square brackets hold non-standard residues; d marks the D form. Peptide text beside a SMILES is read from it. hArg = N=C(N)NCCCC[C@H](N)C(=O)O; Mpa = O=C(O)CCS

The conditions of assay [1]: Ebola virus entry assay, green fluorescence channel.
For assay [2] the following is noted: Ebola virus entry assay, blue channel fluorescence.
For assay [3] the following is noted: Ebola virus entry assay, ratio channel.
For assay [4] the following is noted: Ebola virus entry assay, green channel fluorescence.
The conditions of assay [5]: Ebola virus entry assay, reporter ratio channel; Channel type: primary.
The conditions of assay [6]: Ebola virus entry assay, blue channel (ratio component).
For efficacy in this document: 0% is about no effect.

Consider `C[N+]1(CC2COC(c3ccccc3)(C3CCCCC3)O2)CCCCC1` (centres undefined), for which the efficacy in assay [1] was 48.1%. Further, the result in assay [2], in assay [3], in assay [4], in assay [5] and in assay [6] was inactive.
Turning to `COc1ccc([C@@H]2Sc3ccccc3NC(=O)[C@@H]2O)cc1`, the efficacy in assay [1] is -10.4%. In addition, the compound was classed as inactive in assay [2], in assay [3], in assay [4], in assay [5] and in assay [6].
For `CC(C)=CCNc1ncnc2c1ncn2[C@@H]1O[C@H](CO)[C@@H](O)[C@H]1O`, the efficacy in assay [1] was 38.7%. Besides, the compound was classed as inactive in assay [2], in assay [3], in assay [4], in assay [5] and in assay [6].
`COCCOC(=O)C1=C(C)NC(C)=C(C(=O)OC/C=C/c2ccccc2)C1c1cccc([N+](=O)[O-])c1` (centres undefined): the efficacy in assay [1] is 17.5%. Further, the compound was classed as inactive in assay [2], in assay [3], in assay [4], in assay [5] and in assay [6].
As to `CCC(CC)(CC(=O)Nc1cccc(/C=C/c2nc(C3CCC3)cs2)c1)C(=O)O`, the efficacy in assay [1] is -22.5%. Moreover, the compound was classed as inactive in assay [2], in assay [3], in assay [4], in assay [5] and in assay [6].
Consider `N[C@H]1CN(c2c(F)cc3c(=O)c(C(=O)O)cn(C4C[C@@H]4F)c3c2Cl)CC12CC2` (some centres undefined), for which the efficacy in assay [1] was -25.5%. Also, the compound was classed as inactive in assay [2], in assay [3], in assay [4], in assay [5] and in assay [6].
As to `COc1ccccc1OC(=O)Oc1ccccc1OC`, the efficacy in assay [1] is -25.8%. Also, the compound was called inactive in assay [2], in assay [3], in assay [4], in assay [5] and in assay [6].
Turning to `OC1C(O)C(O)C(O)C(O)C1O` (centres undefined), the efficacy in assay [1] is 12.1%. Besides, the result in assay [2], in assay [3], in assay [4], in assay [5] and in assay [6] was inactive.
Turning to `CCOCCOC(=O)/C=C/c1ccc(OC)cc1`, the efficacy in assay [1] was 19.6%. In addition, the call in assay [2], in assay [3], in assay [4], in assay [5] and in assay [6] was inactive.
Consider `O=C1Nc2ccccc2C1(c1ccc(O)cc1)c1ccc(O)cc1`, for which, in assay [1], the efficacy was -14%. Also, the outcome in assay [2], in assay [3], in assay [4], in assay [5] and in assay [6] was inactive.
Take `COc1cc(NS(=O)(=O)c2ccc(N)cc2)ncn1`: the efficacy in assay [1] was 14.9%. Further, the compound was classed as inactive in assay [2], in assay [3], in assay [4], in assay [5] and in assay [6].
On to `Clc1ccc(C(Cn2ccnc2)OCc2ccc(Sc3ccccc3)cc2)c(Cl)c1` (centres undefined), for which the efficacy in assay [1] is 29.2%. The compound was called inactive in assay [2], in assay [3], in assay [4], in assay [5] and in assay [6].
`O=c1[nH]c(=O)n([C@H]2C[C@H](O)[C@@H](CO)O2)cc1C(F)(F)F`: the efficacy in assay [1] is 18.2%. The call in assay [2], in assay [3], in assay [4], in assay [5] and in assay [6] was inactive.
Take `CCCCC(=O)O[C@]1(C(=O)CO)[C@@H](C)C[C@H]2[C@@H]3CCC4=CC(=O)C=C[C@]4(C)[C@@]3(F)[C@@H](O)C[C@@]21C`: the efficacy in assay [1] is 22.2%. Further, the outcome in assay [2], in assay [3], in assay [4], in assay [5] and in assay [6] was inactive.
For the compound `CCOC(=O)C(C#N)=C(c1ccccc1)c1ccccc1`, the efficacy in assay [1] was 19.4%. In addition, the compound was called inactive in assay [2], in assay [3], in assay [4], in assay [5] and in assay [6].
For `OC[C@H]1O[C@@H](n2cnc3c(=S)nc[nH]c32)[C@H](O)[C@@H]1O`, the efficacy in assay [1] is 23.6%. In addition, the result in assay [2], in assay [3], in assay [4], in assay [5] and in assay [6] was inactive.
Consider `CC(COc1ccccc1)NC(C)C(O)c1ccc(O)cc1` (centres undefined), for which, in assay [1], the efficacy is -32.1%. For the same compound, the result in assay [2], in assay [3], in assay [4], in assay [5] and in assay [6] was inactive.
Regarding `O=C(O)CNC(=O)c1ccccc1I`, in assay [1], the efficacy is -12.8%. For the same compound, the compound was classed as inactive in assay [2], in assay [3], in assay [4], in assay [5] and in assay [6].
As to `NCC(=O)O`, in assay [1], the efficacy was 13.7%. Also, the compound was called inactive in assay [2], in assay [3], in assay [4], in assay [5] and in assay [6].
`C[C@H](N)[C@H](O)c1cccc(O)c1`: the efficacy in assay [1] was -10.3%. Besides, the result in assay [2], in assay [3], in assay [4], in assay [5] and in assay [6] was inactive.
With `C[C@@H](O)[C@H]1C(=O)N2C(C(=O)O)=C([C@H]3CCCO3)S[C@H]12`, in assay [1], the efficacy is -19.1%. Moreover, the compound was classed as inactive in assay [2], in assay [3], in assay [4], in assay [5] and in assay [6].
Consider `NC(=O)[C@@H]1CSSCCC(=O)N[C@@H](CCCCN=C(N)N)C(=O)NCC(=O)N[C@@H](CC(=O)O)C(=O)N[C@@H](Cc2c[nH]c3ccccc23)C(=O)N2CCC[C@H]2C(=O)N1` ([Mpa][hArg]GDWPC-NH2; disulfide 1-7), for which the efficacy in assay [1] is 12.3%. In addition, the compound was called inactive in assay [2], in assay [3], in assay [4], in assay [5] and in assay [6].
For `CCCc1cc(C(N)=S)ccn1`, the efficacy in assay [1] is -10.8%. Besides, the compound was classed as inactive in assay [2], in assay [3], in assay [4], in assay [5] and in assay [6].
For `Nc1ccncc1N`, in assay [1], the efficacy is -16.5%. Also, the result in assay [2], in assay [3], in assay [4], in assay [5] and in assay [6] was inactive.
As to `NNC(=O)CP(=O)(c1ccccc1)c1ccccc1`, the efficacy in assay [1] was 11.5%. Further, the result in assay [2], in assay [3], in assay [4], in assay [5] and in assay [6] was inactive.
On to `NCC1CCC(C(=O)Oc2ccc(CCC(=O)O)cc2)CC1` (centres undefined), for which the efficacy in assay [1] is 32.3%. The compound was classed as inactive in assay [2], in assay [3], in assay [4], in assay [5] and in assay [6].
For `CCCCCCc1ccc(O)cc1O`, the efficacy in assay [1] was -21%. Besides, the result in assay [2], in assay [3], in assay [4] and in assay [6] was inactive. Also, in assay [5], the AC50 – broadly, the concentration at which the activity in the assay is half-maximal – was 39.8 µM (active).
For `C#C[C@]1(OC(C)=O)CC[C@H]2[C@@H]3CCC4=C[C@@H](OC(C)=O)CC[C@@H]4[C@H]3CC[C@@]21C`, the efficacy in assay [1] was -36.9%. For the same compound, the compound was classed as inactive in assay [2], in assay [3], in assay [4], in assay [5] and in assay [6].
For the compound `CCOC(=O)[C@H](CCc1ccccc1)N[C@@H](C)C(=O)N(CC(=O)O)C1Cc2ccccc2C1`, the efficacy in assay [1] is 28.2%. Also, the result in assay [2], in assay [4] and in assay [6] was inactive. In addition, the AC50 in assay [3] and in assay [5] was 20 µM (active) in each case.
